Cruzain inh noDet: cruzain (T. cruzi) inhibition without detergent | hit rate 2.3% among 200,000 | Potency, µM, without a hit: max response, negative = inhibition, usual class: inhibitors | purified cruzain, Z-FR-AMC fluorescence, no detergent;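 also: plate controls were enzyme without inhibitor for no effect and buffer without enzyme for full effect; nearly all actives have a fitted effect of over 40% in size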
Target sequence (P25779 123-467 limits assumed): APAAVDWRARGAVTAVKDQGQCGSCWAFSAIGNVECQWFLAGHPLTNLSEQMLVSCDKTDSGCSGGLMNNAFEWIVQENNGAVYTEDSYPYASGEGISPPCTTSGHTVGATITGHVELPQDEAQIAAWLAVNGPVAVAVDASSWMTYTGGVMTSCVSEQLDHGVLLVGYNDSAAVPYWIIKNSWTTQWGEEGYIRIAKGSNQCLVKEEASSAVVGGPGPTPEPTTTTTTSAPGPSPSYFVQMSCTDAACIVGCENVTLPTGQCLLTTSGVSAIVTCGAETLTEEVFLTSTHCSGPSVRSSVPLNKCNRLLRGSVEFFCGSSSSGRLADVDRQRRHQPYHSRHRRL
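Purified cruzain at 1.5 nM, pre-incubated 15 min with compound at room temperature in 100 mM sodium acetate pH 5.5, 5 mM DTT, 0.00005% Triton X-100. Reaction started with 2 uM Z-FR-AMC; AMC fluorescence increase over 60 s gives rate.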
Cruzain Triton: blocks cruzain activity in presence of Triton detergent. P25779. purified cruzain, Z-FR-AMC fluorescence, 0.01% Triton. Potency, µM, without a hit: max response, negative = inhibition, actives largely listed as inhibitors. hit rate 0.43% among 200,000;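 also: plate controls were neutral wells for no effect and buffer without enzyme for full effect; nearly all actives have a fitted effect of over 40% in size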
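Steps: dispense cruzain (1.5 nM final) in acetate buffer pH 5.5 with DTT and 0.01% Triton X-100; pin-transfer compounds; incubate 15 min RT; add Z-FR-AMC (2 uM final); read fluorescence every 30 s, using the 60 s intensity change.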
Numbers without * were called inactive; ? = inconclusive. Most compounds without a hit are left out; they make up all but 2.5% or so of the library. Calls follow the shape of the dose curve; as a rule, active = well fitted curve in the direction sought with a large enough effect; inconclusive = small, poorly fitted or top-dose-only effect, or another doubt; inactive = no such curve, though single readings can be large; an effect the other way counts as inactive or inconclusive. Potency is read from the fitted curve at half-maximal effect.

SMILES | Cruzain inh noDet | Cruzain Triton
O=C(O)c1c(-c2c3ccc(=O)cc-3oc3cc(O)ccc23)cc2ccccc2c1-c1ccccc1 | 2.9% | 2.9%
Cc1ccc(C(C)C)c(OCC(=O)NCC2(N(C)C)CCCCC2)c1 | 2.3% | 0.7%
Cc1ccc(C(=O)Nc2ccc(N3CCN(S(C)(=O)=O)CC3)cc2)cc1 | 15.8µM* | 5.3%
Cc1ccccc1C | -5.8% | 4.6%
Cc1ccccc1OCCC(=O)NCCc1ccc(S(N)(=O)=O)cc1 | 9.3% | 0.2%
CC(=O)N1CCc2cc(Br)cc(S(=O)(=O)NCCc3cccc(C)c3)c21 | 2.3% | -3.7%
CC(=O)c1ccc(N2CCN(C(=O)c3cc4cc5cc(C)ccc5nc4s3)CC2)cc1 | -1.6% | -1.0%
C=CCCC(=O)Nc1nc(C)c(-c2csc(Nc3ccccc3OC)n2)s1 | ? | -9.2%
Cc1ccc(C(=O)COC(=O)CNC(=O)COc2ccccc2C)cc1C | ? | 15.8µM*
COc1ccccc1N1Cc2ccccc2C1 | 15.8µM* | -3.7%
O=C(NC1CCCCC1)c1cc(-c2ccco2)on1 | 0.1% | 0.1%
CCCN(CCC)S(=O)(=O)c1ccc(C(=O)NNc2nc(-c3ccccc3)c3cc(Br)ccc3n2)cc1 | 10µM* | -2.1%
COc1cc(/C=N/NC(=O)COc2c(C)cc([N+](=O)[O-])cc2C)ccc1OC(=O)c1ccccc1Br | 10µM* | -4.5%
COc1ccccc1NC(=O)CSc1nc(N)cc(N)n1 | -3.6% | 5.4%
O=C(CNc1cc(S(=O)(=O)N2CCCC2)ccc1OCC(F)(F)F)Nc1ccc(SC(F)F)cc1 | 15.8µM* | -8.0%
CC(=O)c1ccc(NC(=O)c2ccc(-c3nc(COc4ccc(C)cc4)c(C)o3)cc2)cc1 | 1µM* | -2.9%
O=C(CSCc1ccc(F)cc1)N1CCc2c([nH]c3ccccc23)C1c1ccc(Cl)cc1 (configuration not stated) | 7.94µM* | 5.4%
O=C(NC(=S)NNS(=O)(=O)c1ccccc1)c1ccccc1[N+](=O)[O-] | -15.3% | -17.2%
COc1ccc(NC(=O)c2cnc[nH]2)cc1 | 0.9% | 0.6%
CCNc1ccc(-c2nc(-c3ccco3)no2)cc1[N+](=O)[O-] | -15.2% | -1.4%
Cc1c(C(=O)NC(=S)Nc2ccc(NC(=O)c3cccs3)cc2)oc2ccccc12 | 12.6µM* | -1.6%
O=C(NC(=S)Nc1ccccc1O)c1ccc(-c2ccc(Cl)cc2)o1 | 15.8µM* | 5.3%
CC(C)NC(=O)C1CCC(Cn2c(=O)c3sccc3n(CC(=O)N3CCCC3)c2=O)CC1 (configuration not stated) | 4.2% | -2.0%
CC(C)c1cnc2c(c1SCc1cccc(F)c1)c(=O)n(C)c(=O)n2C | -14.0% | -2.3%
COc1ccc2c(=O)c3c(=O)n(Cc4ccco4)c(-c4ccc(C)cc4)nc3oc2c1 | -22.8% | -6.4%
SMILES | Cruzain inh noDet | Cruzain Triton
COc1cccc(/C=C/C(=O)OCC(=O)c2cc(C)n(CC3CCCO3)c2C)c1OC (configuration not stated) | 12.7% | -6.2%
O=C(Nc1ccc(F)cc1F)c1cc2ccc3cccnc3c2[nH]1 | 25.1µM* | -2.0%
COC(=O)c1c(NC(=O)Cc2ccccc2)sc(C)c1C | -8.6% | -8.0%
CSc1ccccc1N=Cc1nc(-c2ccccc2)oc1O | -6.5% | -7.9%
Nc1nc(-c2cccc([N+](=O)[O-])c2)cc(-c2cc(-c3cccc([N+](=O)[O-])c3)nc(N)n2)n1 | 2.5% | -2.1%
CN(C)Cc1c(O)c(Cl)cc2c3c(c(=O)oc12)CCCC3 | 12.6µM* | ?
COc1ccccc1CNS(=O)(=O)c1ccc(F)c(C(=O)Nc2cc(Cl)ccc2OC)c1 | 7.4% | 2.4%
COc1ccc(CNC(=O)Cc2c(C)c3cc4c(C)coc4c(C)c3oc2=O)cc1 | -1.6% | 0.6%
Nc1nc(N)c(N=Nc2ccc(C(=O)O)c(O)c2)c(N)n1 | 5.8% | -2.2%
CS(=O)(=O)N1CCN(c2ccc(NC(=O)CSc3ccc(Cl)cc3)cc2)CC1 | 3.98µM* | 5.6%
CCCCN(CCCC)S(=O)(=O)c1ccc(NC(=O)c2c(-c3ccccc3)noc2C)cc1 | -8.7% | -7.4%
COCCNC(=O)CSc1nnc(-c2ccc(OC)c(OC)c2)c(-c2ccc(OC)c(OC)c2)n1 | 18.1% | -0.9%
COc1ccc(-n2c(/C=C/c3ccccc3F)nc3cc(OC)c(OC)cc3c2=O)cc1Cl | -8.3% | 0.9%
O=C(NC(=S)NNS(=O)(=O)c1ccccc1)c1ccc([N+](=O)[O-])cc1 | 10µM* | ?
Cc1ccc2occ(CC(=O)Nc3c(C(=O)Nc4ccc(Cl)cc4)oc4ccccc34)c2c1 | 10µM* | -2.4%
CCOc1ccc(-c2nn(-c3ccccc3)cc2/C=C2\SC(=S)N(Cc3ccco3)C2=O)cc1 | 10µM* | -5.7%
CCc1cc[n+](/C(C(=S)Nc2cccc(C)c2)=C(/[O-])c2ccc(C)c([N+](=O)[O-])c2)cc1 | -21.1% | -9.3%
